ATXN viability – cell viability loss in ATXN counter-screen; 0.49% of 400,000 active; S2 cells (HEK-293 line with an ATXN2-luciferase reporter) viability, CellTiter-Fluor protease fluorescence, 24 h; Potency, µM (titrated, usually from 56.7 µM), hits mostly cytotoxic; also: potency is read from the fitted curve at half-maximal effect; nearly all actives have a fitted effect of over 40% in size
ATXN2 expr inh – reduces ATXN2 reporter expression in HEK-293 cells; HEK-293 ATXN2-luciferase reporter, luminescence, 24 h; Potency, µM (doses to about 57 µM), inactives show at the highest dose activity change, negative = inhibition, hits mostly inhibitors; AID 1745845; 0.72% of 360,000 active; also: potency is read from the fitted curve at half-maximal effect; % is scaled to controls: 0 for no effect and ±100 for the full control effect; nearly all actives have a fitted effect of over 55% in size
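ATXN2-luciferase reporter cells (luciferase flanked by upstream and downstream ATXN2 gene portions) were treated 24 h at 37 °C with compounds at up to 57 uM. SteadyGlo luminescence gave expression; GF-AFC fluorescence gave viability.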
IL1B secr inh – inhibitors of inflammasome signaling (IL-1 beta secretion); THP-1 LPS/ATP IL-1B secretion, AlphaLISA, 16 h; hits give low values; activity change, % at 57.5 µM; 4.7% of 360,000 active; AID 743279; in the data active = activity change below about -50%; inconclusive = mostly about -30% to -49%; also: % is scaled to controls: 0 for no effect and ±100 for the full control effect
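Secreted IL-1B measured by AlphaLISA bead assay after 16 h compound exposure of THP-1 cells; compounds (final up to 57.5 uM) added 1 h before LPS (250 ng/mL) and ATP (1.25 mM) stimulation; lower signal means less secretion.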
USP1 inh – inhibitors of human USP1/UAF1 deubiquitinase. O94782. recombinant USP1/UAF1, Ub-Rhodamine cleavage fluorescence. Potency, µM (top dose mostly 57.1 µM), without a hit: at the top dose activity change, negative = inhibition, actives largely listed as inhibitors. 0.23% of 390,000 active. AID 743255; also: potency is read from the fitted curve at half-maximal effect; % is scaled to controls: 0 for no effect and ±100 for the full control effect; nearly all actives have a fitted effect of over 60% in size
Target sequence (O94782 whole entry, looked up): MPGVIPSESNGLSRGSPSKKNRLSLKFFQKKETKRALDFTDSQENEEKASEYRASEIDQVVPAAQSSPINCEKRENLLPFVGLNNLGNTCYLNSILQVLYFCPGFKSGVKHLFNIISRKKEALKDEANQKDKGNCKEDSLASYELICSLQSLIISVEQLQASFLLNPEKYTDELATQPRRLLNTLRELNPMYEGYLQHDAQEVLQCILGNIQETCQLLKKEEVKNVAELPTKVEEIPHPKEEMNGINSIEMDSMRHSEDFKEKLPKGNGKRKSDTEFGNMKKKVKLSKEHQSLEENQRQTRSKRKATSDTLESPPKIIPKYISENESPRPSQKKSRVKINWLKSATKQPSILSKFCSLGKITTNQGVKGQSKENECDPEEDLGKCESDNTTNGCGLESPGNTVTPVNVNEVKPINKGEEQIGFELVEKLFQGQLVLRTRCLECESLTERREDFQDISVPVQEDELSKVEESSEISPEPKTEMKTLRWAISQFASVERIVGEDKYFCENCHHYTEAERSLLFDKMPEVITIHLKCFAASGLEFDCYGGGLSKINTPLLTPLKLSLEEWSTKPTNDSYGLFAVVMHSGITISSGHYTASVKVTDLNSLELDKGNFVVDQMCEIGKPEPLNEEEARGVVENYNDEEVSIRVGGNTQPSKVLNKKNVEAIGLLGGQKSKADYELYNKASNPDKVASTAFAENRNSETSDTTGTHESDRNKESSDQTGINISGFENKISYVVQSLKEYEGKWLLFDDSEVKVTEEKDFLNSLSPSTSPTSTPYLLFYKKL
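1 nM enzyme complex + cpd, 15 min RT; start with Ub-Rho 150nM final; kinetic fluorescence ex 480/em 540, 6 reads q60 s. Buffer 50mM HEPES pH 7.8, 0.5mM EDTA, 0.1 mg/ml BSA, 1mM TCEP, 0.01% Tween-20.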
USP2a inh – blocks human ubiquitin-specific protease USP2a; Potency, µM (series often up to 38.3 µM), inactives show at the top dose activity change, negative = inhibition, hits mostly inhibitors; USP2 core, Ub-CHOP2 coupled fluorogenic reporter, 485/531; O75604; 0.01% of 330,000 active;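 also: potency is read from the fitted curve at half-maximal effect; plate controls were DMSO wells for no effect and full inhibition by NEM control for full effect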
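Cell-free coupled assay: 10nM USP2 core preincubated 30min RT with compound in Tris-HCl pH 8.0/CaCl2/CHAPS buffer, then 25nM Ub-CHOP2 and 25nM reporter substrate; fluorescence (Ex 485/Em 531) read after 60min RT, normalized to NEM inhibition, concentration-response curves fitted.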
An asterisk follows results filed as active; i = inactive; ? = inconclusive; nt = not tested or not shown; [ ] = another dose, or the depositor's remark. Shown are actives, neighbours in structure and some others; about 4.8% of the full set was active somewhere. Unless noted, calls follow the shape of the dose curve; as a rule, active = well fitted curve in the direction sought with a large enough effect; inconclusive = small, poorly fitted or top-dose-only effect, or another doubt; inactive = no such curve, though single readings can be large; an effect the other way counts as inactive or inconclusive.

SMILES	ATXN viability	ATXN2 expr inh	IL1B secr inh	USP1 inh	USP2a inh
c1ccc2c(NCCc3c[nH]c4ccccc34)c3ccccc3nc2c1	?	nt	-57*	-23%	-1%
COc1ccc2c(c1)CCc1cnc(-n3ncc(C(=O)NCC(C)(C)CN(C)C)c3C)nc1-2	i	nt	nt	nt	nt
COc1ccc(C2C3=C(CC(C)(C)CC3=O)N(C)C3=C2C(=O)CC(C)(C)C3)cc1	nt	-11%[2.22 µM]	-15	-11%	-4%
COc1ccc(OCC(=O)Nc2nnc3n2CCS3)cc1	i	2%	nt	-23%	nt
COc1ccc2cc3cc(C(=O)NCCN4CCN(Cc5ccccc5)CC4)oc3nc2c1	i	-1%	-67*	-16%	2%
Cc1ccc(Cl)cc1-c1cc(C(=O)NCc2cccc(Cl)c2)[nH]n1	?	?	-51*	nt	nt
O=C(c1ccccc1)c1ccc(-n2ccnc2)c([N+](=O)[O-])c1	i	-12%	20	-13%	2%
COc1ccccc1-c1ccc2c(c1)C(C)(Cc1ccc(Cl)cc1)C(=O)N2 (centres undefined)	i	1%	7	nt	nt
CN(C)c1ccc(-c2ccnc3c2CC(C)(C(=O)Nc2cccc(C(F)(F)F)c2)O3)cc1 (centres undefined)	i	3%	-18	nt	nt
O=[N+]([O-])c1ccc(CN2CCOCCOCCN(Cc3ccc([N+](=O)[O-])cc3)CCOCC2)cc1	i	?	-142*	-4%	-2%
O=C(CCl)NCc1cc(-c2ccc(Cl)cc2)no1	?	?	-75*	-23%	8%
CCc1ccc(NC(=S)NC(=O)c2c(-c3ccccc3Cl)noc2C)cc1	i	1%	-51*	?	0%
O=S(=O)(Nc1nc2ccccc2nc1Nc1ccccc1Br)c1ccccc1	i	-5%	nt	-32%	nt
CCCCCC(=O)N1CC2(CC(c3cccc(NC(=O)COc4ccc(Cl)cc4)c3)=NO2)C[C@@H]1C(N)=O (some centres undefined)	?	?	-67*	-19%	-5%
Nc1nonc1-n1nnc(C(=O)N/N=C/C=C/c2ccccc2)c1CSC1=NCCS1	?	-12%	-90*	-4%	1%
CCCNC(=S)NC1CC2CCC(C1)N2Cc1ccccc1 (centres undefined)	i	-5%	-4	-10%	2%
OCCN=c1cc(-c2ccccc2)oc2ccc(Cl)cc12	i	-9%	-70*	3%	-1%
O=S(=O)(c1ccc(Br)cc1Cl)N1CCN(CCO)CC1	i	-3%	45	-21%	-1%
Cc1cc(C)c2cc(CN(Cc3ccc4c(c3)OCO4)Cc3nnnn3Cc3ccco3)c(=O)[nH]c2c1	i	5%	-62*	-29%	-2%
Cc1onc(-c2ccccc2)c1C(=O)Nc1nnc(C(C)C)s1	i	1%	22	-23%	4%
CC(C)NC(=O)C1CCCN(S(=O)(=O)c2ccc3c(ccn3C)c2)C1 (centres undefined)	i	7%	nt	-14%	nt
Cc1ccc(S(=O)(=O)N2CCC(n3nnc4cc(C)ccc43)CC2)cc1	i	-14%	14	-13%	0%
CN(C)CC/C=C1\c2ccccc2Sc2cc(F)c(Cl)cc21	?	-18%	-93*	-18%	nt
COc1cc2nc(C3CCC3)nc(N3CCN(c4ccccn4)CC3)c2cc1OC	i	-15%	-99*	-15%	2%
O=C(CC(c1ccccc1)c1ccccc1O)NCc1ccccc1Cl (centres undefined)	i	0%	?	-22%	1%
SMILES	ATXN viability	ATXN2 expr inh	IL1B secr inh	USP1 inh	USP2a inh
CCOC(=O)c1c(C)oc2c(F)c(F)c(F)c(F)c2c1=O	?	32µM*	-121*	-14%	0%
Oc1ccc(C=NNc2ccccn2)c(O)c1	?	?	20	-10%	nt
COc1cc(=O)n2c(c1C(=O)N(C)Cc1nccs1)CCN(Cc1cc3ccccc3s1)CC2	i	nt	nt	nt	nt
CC(C)n1c(-c2ccc(N(C)C)cc2)nc2ccccc21	?	52%	-13	-23%	2%
C=C1CCc2c([nH]c3ccc(OCC(C)C)cc23)C1=O	?	?	-99*	-18%	0%
Fc1ccc(-n2cc(-c3ccccc3)c3c(NC4CCCCC4)ncnc32)cc1	nt	nt	nt	-25%	nt
COC(=O)c1c(NC(=O)/C=C/C(=O)O)sc(Cc2ccccc2)c1C	i	?	-111*	-10%	-2%
CCN(CC)S(=O)(=O)c1ccc(NC(=O)c2ccc(Sc3nncn3C)c([N+](=O)[O-])c2)cc1	i	2%	-91*	3%	0%
